The panel holds about 83,000 compounds, 20% with a hit somewhere; the sample as a whole holds those more often.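 In brief: 96-well plates, 48 h treatment, single concentration, percent growth endpoint.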 Unmarked numbers belong to inactive results. Calls of active or inactive are those of the source. Rule for the calls: active = growth percent below 10; inactive = the rest.
Assays:
Assay in all cases: NCI-60 one-dose screen, 48 h (100 = growth as untreated, 0 = no growth, -100 = all killed)
Conditions in all cases: 10 µM unless noted
SK-MEL-2 melanoma = tested on: SK-MEL-2 melanoma
SN12C renal = tested on: SN12C renal
UO-31 renal = tested on: UO-31 renal
TK-10 renal = tested on: TK-10 renal
ACHN renal = tested on: ACHN renal
A498 renal = tested on: A498 renal
CCRF-CEM leukemia = tested on: CCRF-CEM leukemia
MOLT-4 leukemia = tested on: MOLT-4 leukemia
CAKI-1 renal = tested on: CAKI-1 renal

## COc1ccc(C(=O)c2cc(OC)c(OC)c(OC)c2)cc1/C=C/C(=O)c1ccc2c(c1)OCO2
SK-MEL-2 melanoma
  growth: 22.2%
SN12C renal
  growth: 23.8%
UO-31 renal
  growth: -9.84% (active)
TK-10 renal
  growth: 44.6%
ACHN renal
  growth: -76.4% (active)
A498 renal
  growth: 71.9%
CCRF-CEM leukemia
  growth: -9.53% (active)
MOLT-4 leukemia
  growth: 2.27% (active)

## CC(C)(C)OC(=O)N[C@@H](Cc1ccccc1)C(=O)N(Cc1ccccc1)C1(C(=O)NCc2ccccc2)CCN(Cc2ccccc2)CC1
SK-MEL-2 melanoma
  growth: 55.9%
SN12C renal
  growth: 19.3%
UO-31 renal
  growth: 15.5%
TK-10 renal
  growth: 62.3%
ACHN renal
  growth: 40.8%
A498 renal
  growth: 8.13% (active)
CCRF-CEM leukemia
  growth: 33.9%
MOLT-4 leukemia
  growth: 7.74% (active)

## COc1ccc(/C=C/C(=O)c2ccc(B(O)O)cc2)cc1O
SK-MEL-2 melanoma
  growth: 92.2%
SN12C renal
  growth: 86.7%
UO-31 renal
  growth: 60.8%
TK-10 renal
  growth: 104%
ACHN renal
  growth: 93.9%
A498 renal
  growth: 61.8%
CCRF-CEM leukemia
  growth: 82.6%
MOLT-4 leukemia
  growth: 82.3%

## COc1cccc(/C=C/C(=O)c2sc(Nc3ccc(O)cc3)nc2C)c1
SK-MEL-2 melanoma
  growth: 79.9%
SN12C renal
  growth: 86.2%
UO-31 renal
  growth: 62%
TK-10 renal
  growth: 114%
ACHN renal
  growth: 98.1%
CAKI-1 renal
  growth: 105%
CCRF-CEM leukemia
  growth: 13.3%
MOLT-4 leukemia
  growth: 30.8%

## COc1cc(NC(=O)c2cc3ccccc3nc2Nc2ccc(F)cc2)cc(OC)c1OC
SK-MEL-2 melanoma
  growth: 63.4%
SN12C renal
  growth: 62.3%
UO-31 renal
  growth: 46.7%
TK-10 renal
  growth: 65.3%
ACHN renal
  growth: 42.9%
CAKI-1 renal
  growth: 52.4%
CCRF-CEM leukemia
  growth: 42.1%
MOLT-4 leukemia
  growth: 12.4%

## COc1c(NC[C@H]2OC(O)[C@H](O)[C@@H](O)[C@@H]2O)c(=O)c1=O (some centres not stated)
SK-MEL-2 melanoma
  growth: 121%
SN12C renal
  growth: 101%
UO-31 renal
  growth: 86.7%
TK-10 renal
  growth: 97%
ACHN renal
  growth: 105%
A498 renal
  growth: 73%
CCRF-CEM leukemia
  growth: 81.2%
MOLT-4 leukemia
  growth: 102%

## O=C(NNC(=S)Nc1ccccc1)c1ccccn1
SK-MEL-2 melanoma
  growth: 85.6%
SN12C renal
  growth: 43.7%
UO-31 renal
  growth: 19.8%
TK-10 renal
  growth: 50.2%
ACHN renal
  growth: 16.4%
CAKI-1 renal
  growth: 5.93% (active)
CCRF-CEM leukemia
  growth: 18.8%
MOLT-4 leukemia
  growth: 13.8%

## COc1cc(C(=O)/C=C/c2cc(C(=O)c3cc(OC)c(OC)c(OC)c3)ccc2OC)ccc1N
SK-MEL-2 melanoma
  growth: -38.6% (active)
SN12C renal
  growth: 18.8%
UO-31 renal
  growth: -86.7% (active)
TK-10 renal
  growth: 13.1%
ACHN renal
  growth: -88.5% (active)
A498 renal
  growth: -6.91% (active)
CCRF-CEM leukemia
  growth: -10.7% (active)
MOLT-4 leukemia
  growth: 4.31% (active)

## COc1ccc(C2CC(=O)Nc3c2c(C)nn3-c2nc3ccccc3[nH]2)cc1OC (configuration not stated)
SK-MEL-2 melanoma
  growth: 77.8%
SN12C renal
  growth: 89.9%
UO-31 renal
  growth: 52.4%
ACHN renal
  growth: 85.2%
CAKI-1 renal
  growth: 72.8%
A498 renal
  growth: 3.48% (active)
CCRF-CEM leukemia
  growth: 5.82% (active)
MOLT-4 leukemia
  growth: -31.5% (active)

## COc1ccc(NC(=O)CSc2nc3ccccc3c(=O)n2-c2ccccc2C(F)(F)F)c(OC)c1OC
SK-MEL-2 melanoma
  growth: 121%
SN12C renal
  growth: 93%
UO-31 renal
  growth: 91.9%
ACHN renal
  growth: 99.2%
CAKI-1 renal
  growth: 98.4%
A498 renal
  growth: 74.8%
CCRF-CEM leukemia
  growth: 101%
MOLT-4 leukemia
  growth: 107%

## CN=S(=O)(NC(=O)c1ccc(Cl)cc1Cl)c1ccc(Br)s1 (configuration not stated)
SK-MEL-2 melanoma
  growth: 108%
SN12C renal
  growth: 105%
UO-31 renal
  growth: 89.4%
TK-10 renal
  growth: 106%
ACHN renal
  growth: 102%
A498 renal
  growth: 67.8%
CCRF-CEM leukemia
  growth: 96.8%
MOLT-4 leukemia
  growth: 93.3%

## O=c1[nH]c2ccccc2cc1-c1nnc(Cc2ccccc2)o1
SK-MEL-2 melanoma
  growth: 78.4%
SN12C renal
  growth: 74%
UO-31 renal
  growth: 40%
TK-10 renal
  growth: 112%
ACHN renal
  growth: 65.9%
A498 renal
  growth: 106%
CCRF-CEM leukemia
  growth: 19%
MOLT-4 leukemia
  growth: 57.1%

## O=C(CN1CCOCC1)Nc1ccc(-c2nc3ccccc3s2)cc1
SK-MEL-2 melanoma
  growth: 115%
SN12C renal
  growth: 101%
UO-31 renal
  growth: 95%
TK-10 renal
  growth: 112%
ACHN renal
  growth: 104%
CAKI-1 renal
  growth: 99.7%
CCRF-CEM leukemia
  growth: 95.5%
MOLT-4 leukemia
  growth: 99.4%

## COc1ccc(C(=O)/C=C/c2cccc([N+](=O)[O-])c2)c(OC)c1
SK-MEL-2 melanoma
  growth: 72.4%
SN12C renal
  growth: 8.76% (active)
UO-31 renal
  growth: -13% (active)
TK-10 renal
  growth: 50%
ACHN renal
  growth: -43.5% (active)
CAKI-1 renal
  growth: 24.8%
CCRF-CEM leukemia
  growth: 5.85% (active)
MOLT-4 leukemia
  growth: 7.24% (active)

## CC(C)C[C@H](NC(=O)[C@@H](Cc1ccccc1)n1ccc(Nc2ccccc2)cc1=O)B(O)O
SK-MEL-2 melanoma
  growth: -14.9% (active)
SN12C renal
  growth: -25.1% (active)
UO-31 renal
  growth: -44% (active)
TK-10 renal
  growth: -0.144% (active)
ACHN renal
  growth: 20.9%
A498 renal
  growth: -47.3% (active)
CCRF-CEM leukemia
  growth: -5.5% (active)
MOLT-4 leukemia
  growth: -8.47% (active)

## Nc1c(C(=O)Nc2ccccc2)sc2nc3c(cc12)CN(Cc1ccccc1)CC3
SK-MEL-2 melanoma
  growth: 103%
SN12C renal
  growth: 70.3%
UO-31 renal
  growth: 49.8%
TK-10 renal
  growth: 53.9%
ACHN renal
  growth: 38.1%
A498 renal
  growth: 26.5%
CCRF-CEM leukemia
  growth: 98.6%
MOLT-4 leukemia
  growth: 92.3%

## O=C1c2ccccc2C(=O)c2c(N=Nc3sc(=O)[nH]c3S)cccc21
SK-MEL-2 melanoma
  growth: 95.2%
SN12C renal
  growth: 100%
UO-31 renal
  growth: 88.7%
TK-10 renal
  growth: 138%
ACHN renal
  growth: 102%
CAKI-1 renal
  growth: 96.3%
CCRF-CEM leukemia
  growth: 94.8%
MOLT-4 leukemia
  growth: 101%

## O=C(Nc1ccc(OCc2nnc(-c3ccc(Cl)cc3)o2)c(F)c1)Nc1ccc(Cl)c(Cl)c1
SK-MEL-2 melanoma
  growth: 81.5%
SN12C renal
  growth: 90.9%
UO-31 renal
  growth: 56.3%
TK-10 renal
  growth: 77.5%
ACHN renal
  growth: 3.37% (active)
A498 renal
  growth: 67.9%
CCRF-CEM leukemia
  growth: 51.7%
MOLT-4 leukemia
  growth: 45.2%

## COc1ccc(/C=C/C(=O)c2cccc(B(O)O)c2)cc1O
SK-MEL-2 melanoma
  growth: 107%
SN12C renal
  growth: 28.7%
UO-31 renal
  growth: 19.9%
TK-10 renal
  growth: 99.3%
ACHN renal
  growth: 60.6%
A498 renal
  growth: 52.1%
CCRF-CEM leukemia
  growth: 37.3%
MOLT-4 leukemia
  growth: 46.6%

## CCOC(=O)C1=C(CSC(=S)N(C2CCCCC2)C2CCCCC2)N(C)C(=O)NC1c1ccccc1 (configuration not stated)
SK-MEL-2 melanoma
  growth: 55.6%
SN12C renal
  growth: 71.2%
UO-31 renal
  growth: 44.5%
TK-10 renal
  growth: 74%
ACHN renal
  growth: 37.8%
CAKI-1 renal
  growth: 25.4%
CCRF-CEM leukemia
  growth: 35.3%
MOLT-4 leukemia
  growth: 28.2%

## CC(C)(C)c1ccc(S(=O)(=O)Oc2ccc3c4c(c(=O)oc3c2)CCCCC4)cc1
SK-MEL-2 melanoma
  growth: 45%
SN12C renal
  growth: 63.3%
UO-31 renal
  growth: 43.4%
TK-10 renal
  growth: 87.1%
ACHN renal
  growth: 30.3%
A498 renal
  growth: -0.52% (active)
CCRF-CEM leukemia
  growth: 58.6%
MOLT-4 leukemia
  growth: 54.7%

## O=S(=O)(NCCNc1nccc(-c2c(-c3ccccc3)nc3sccn23)n1)c1ccc(O)cc1
SK-MEL-2 melanoma
  growth: 49.7%
SN12C renal
  growth: 40.3%
UO-31 renal
  growth: 31.4%
TK-10 renal
  growth: 62.2%
ACHN renal
  growth: 25.8%
CAKI-1 renal
  growth: 53.5%
CCRF-CEM leukemia
  growth: 52.2%
MOLT-4 leukemia
  growth: 28.7%

## Cc1cc(C)c(NC(=O)c2sc3nc4c(cc3c2N)CN(Cc2ccccc2)CC4)c(C)c1
SK-MEL-2 melanoma
  growth: 24%
SN12C renal
  growth: 23.9%
UO-31 renal
  growth: 26.5%
TK-10 renal
  growth: 67.6%
ACHN renal
  growth: 45.7%
A498 renal
  growth: 1.87% (active)
CCRF-CEM leukemia
  growth: 16.6%
MOLT-4 leukemia
  growth: 25%

## COc1cc(-c2nc(-c3nc4ccccc4[nH]3)cc3c2[nH]c2ccccc23)cc(OC)c1OC
SK-MEL-2 melanoma
  growth: 23.9%
SN12C renal
  growth: 40.4%
UO-31 renal
  growth: 24.3%
ACHN renal
  growth: 51.4%
CAKI-1 renal
  growth: 20%
A498 renal
  growth: 44.8%
CCRF-CEM leukemia
  growth: 16.8%
MOLT-4 leukemia
  growth: 44.3%

## Cc1ccc(Oc2nc3ccccc3cc2-c2nnc(Cn3c(COc4ccccc4)nc4ccccc43)o2)cc1
SK-MEL-2 melanoma
  growth: 89.8%
SN12C renal
  growth: 29.4%
UO-31 renal
  growth: 8.45% (active)
TK-10 renal
  growth: 77.1%
ACHN renal
  growth: 49.9%
A498 renal
  growth: 54.1%
CCRF-CEM leukemia
  growth: 0.728% (active)
MOLT-4 leukemia
  growth: -13.8% (active)

## O=c1oc2cc(OS(=O)(=O)c3ccccc3)c(Cl)cc2c2c1CCCCCC2
SK-MEL-2 melanoma
  growth: 106%
SN12C renal
  growth: 87.2%
UO-31 renal
  growth: 71.5%
TK-10 renal
  growth: 111%
ACHN renal
  growth: 88.2%
A498 renal
  growth: 86.1%
CCRF-CEM leukemia
  growth: 81%
MOLT-4 leukemia
  growth: 77.4%

## O=C(CNc1c(Cl)cccc1Cl)Nc1ccc(-c2nc3ccccc3s2)cc1
SK-MEL-2 melanoma
  growth: 84.8%
SN12C renal
  growth: 48%
UO-31 renal
  growth: 73.7%
TK-10 renal
  growth: 106%
ACHN renal
  growth: 42.3%
CAKI-1 renal
  growth: 28.8%
CCRF-CEM leukemia
  growth: 2.24% (active)
MOLT-4 leukemia
  growth: 5.63% (active)

## COc1ccc(C(=O)c2cc(OC)c(OC)c(OC)c2)cc1/C=C/C(=O)c1ccc(OC)c(OC)c1
SK-MEL-2 melanoma
  growth: 20.9%
SN12C renal
  growth: 42.3%
UO-31 renal
  growth: 26.3%
TK-10 renal
  growth: 63.8%
ACHN renal
  growth: 20.4%
A498 renal
  growth: 74.1%
CCRF-CEM leukemia
  growth: 6.83% (active)
MOLT-4 leukemia
  growth: 12.8%

## COC(=O)c1cc(-c2cccs2)c(C#N)c(N)c1C#N
SK-MEL-2 melanoma
  growth: 112%
SN12C renal
  growth: 102%
UO-31 renal
  growth: 92.7%
TK-10 renal
  growth: 116%
ACHN renal
  growth: 107%
A498 renal
  growth: 104%
CCRF-CEM leukemia
  growth: 92.5%
MOLT-4 leukemia
  growth: 98.1%
